Bioassay records (PubChem BioAssay)
HepG2 tox: kills HepG2 cells in TGF-b inhibitor counter-screen | HepG2 CAGA-GFP viability, ATP luminescence, 18 h | Potency, µM (series often up to 46.1 µM), without a hit: at the top dose activity change, negative = cytotoxicity, usual class: cytotoxic | 410,000 tested, 0.76% active
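HepG2 CAGA-GFP cells (1000/well, DMEM with 1% FBS) received compound, then TGF-beta at 500 pg/mL final, and were incubated 18 hours at 37 degrees C. Viability was read by CellTiter-Glo luminescence. Media-only wells were set as complete cell-killing and DMSO as no toxicity.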
DT40 TDP1 CPT: growth inhibition of DT40 Tdp1-/-;hTDP1 cells with camptothecin (screen for TDP1 inhibitors); AID 686979; chicken DT40 Tdp1-/-;hTDP1 cells + 20 nM CPT, ATP luminescence, 48 h; 420,000 tested, 12% active; Potency, µM (top dose mostly 46.2 µM), for inactives: at the highest dose activity change, negative = growth inhibition, hits mostly inhibitors; also: % is scaled to controls: 0 for no effect and ±100 for the full control effect; nearly all actives have a fitted effect of over 55% in size
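Cell growth measured by CellTiter-Glo luminescence after a minimum 48 h, 37 C compound exposure with 20 nM CPT in Tdp1-knockout DT40 cells stably expressing hTDP1, seeded 400/well; qHTS titration format.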
TDP1 cell noCPT: qHTS for Inhibitors of human tyrosyl-DNA phosphodiesterase 1 (TDP1): qHTS in cells in absence of CPT | DT40 Tdp1-/- hTDP1 cells, no CPT, ATP luminescence, 48 h | Potency, µM (top dose mostly 46.2 µM), inactives show at the top dose activity change, negative = growth inhibition, most hits filed as inhibitors | 420,000 tested, 15% active; also: % is scaled to controls: 0 for no effect and ±100 for the full control effect; nearly all actives have a fitted effect of over 55% in size
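Camptothecin absent (DMSO only). Human TDP1-complemented DT40 knockout cells, 400 cells/well, 37 °C for minimum 48 hr; ATP measured via CellTiter-Glo, 30 min dark incubation, luminescence.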
ATXN2 expr inh: ATXN2 expression inhibition; HEK-293 ATXN2-luciferase reporter, luminescence, 24 h; Potency, µM (highest dose often 57 µM), for inactives: top-dose activity change, negative = inhibition, hits mostly inhibitors; 360,000 tested, 0.72% active; also: % is scaled to controls: 0 for no effect and ±100 for the full control effect; nearly all actives have a fitted effect of over 55% in size
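qHTS (up to 57 uM final) was run with 24 h compound exposure of reporter cells at 37 °C. Each well was multiplexed: SteadyGlo luminescence measured ATXN2-luciferase expression after a fluorogenic Gly-Phe-AFC viability readout (25 uM final).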
TGFb SMAD3 inh: inhibitors of TGF-b signaling; HepG2 CAGA-GFP TGF-b/SMAD3 reporter, GFP fluorescence, 18 h; TGF-beta stimulated, 500 pg/mL final; Potency, µM (highest dose often 46.1 µM), for the others: at the top dose activity, negative = inhibition, most hits filed as inhibitors; 410,000 tested, 1.2% active; AID 588855; also: % is scaled to controls: 0 for no effect and ±100 for the full control effect; nearly all actives have a fitted effect of over 65% in size
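HEPG2 CAGA-GFP reporter cells (1000/well, DMEM with 1% FBS) received compounds, then recombinant TGF-beta at 500 pg/mL final for 18 hours at 37 degrees C. Per-cell GFP summed per well was normalised to unstimulated and stimulated DMSO controls before curve fitting.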
ATXN viability: reduces viability in counter-screen for ATXN expression inhibitors. S2 cells (HEK-293 line with an ATXN2-luciferase reporter) viability, CellTiter-Fluor protease fluorescence, 24 h. Potency, µM (top dose mostly 56.7 µM), actives largely listed as cytotoxic. 400,000 tested, 0.49% active. AID 651635; also: nearly all actives have a fitted effect of over 40% in size
* hit, by the source's call; i = inactive; u = inconclusive; x = no result given; [ ] = another dose, or the depositor's remark. Rows were chosen to be rich in hits. Some 17% of all compounds tested hit in one or more screens of this group. Calls follow the shape of the dose curve; as a rule, active = well fitted curve in the direction sought with a large enough effect; inconclusive = small, poorly fitted or top-dose-only effect, or another doubt; inactive = no such curve, though single readings can be large; an effect the other way counts as inactive or inconclusive. Potency is read from the fitted curve at half-maximal effect.

SMILES | HepG2 tox | DT40 TDP1 CPT | TDP1 cell noCPT | ATXN2 expr inh | TGFb SMAD3 inh | ATXN viability
Cc1cccc(Cn2cc3c(=O)n(Cc4cccc(F)c4)nc-3c3ccccc32)c1 | 6% | -21% | -24% | 1% | 6% | i
CC(C)(C)OC(=O)N1CCN(C(=O)c2[nH]cnc2C(=O)Nc2ccc(Cl)cc2)CC1 | -1% | u | u | -33% | 0% | i
O=C(NC1CCCC1)c1ccc(CSc2nc3cccnc3n2Cc2cccc(F)c2)cc1 | -35% | u | 15µM* | u | u | u
Cc1c(C)n2c(SCC(=O)N3CC(C)OC(C)C3)nnc2[nH]c1=O (centres undefined) | 0% | 28% | 14% | 0% | 5% | i
CC1C(=O)Nc2ccc(S(=O)(=O)N3CCCCCC3)cc21 (centres undefined) | 4% | -10% | -5% | 7% | 1% | i
O=C(NCc1cccc(Br)c1)C1CC2Cn3c(nc4ccccc43)C2N1Cc1ccccc1 (centres undefined) | 4% | 18µM* | 18µM* | -3% | -19% | i
Cc1ccccc1C(=O)N1CCC(C(=O)Nc2ccc(S(=O)(=O)N3C(C)CCCC3C)cc2)CC1 (centres undefined) | -22% | 12µM* | 10µM* | -23% | u | u
CC(C)(C)OC(=O)N1CCN(C(=O)c2[nH]cnc2C(=O)Nc2ccccc2F)CC1 | -4% | 0% | u | -3% | -15% | i
Cc1ccc(CNC(=O)C(C)n2ccc3cc(S(=O)(=O)N4CCCC4)ccc32)cc1 (centres undefined) | -4% | u | 0.46µM* | -14% | -4% | u
CN1CCN(c2nc3c(c(=O)n(C)c(=O)n3C)n2Cc2ccccc2F)CC1 | -17% | 3% | -6% | -7% | 6% | i
C/C(=N\O)c1ccc(Cl)cc1Cl | 4% | 5% | -12% | -10% | 35% | i
Cc1ccccc1NC1=C/C(=N\S(=O)(=O)c2ccc(C(=O)O)cc2)c2ccccc2C1=O | 18µM* | 16µM* | 18µM* | 8.9µM* | u | 10µM*
COCCCNC(=O)c1cc(S(=O)(=O)N2CCC3(CC2)OCCO3)ccc1F | 4% | 4% | -24% | x | -1% | i
CC(=O)c1ccccc1OCC(O)CN1CCN(CCN2C(=O)c3cccc4cccc(c34)C2=O)CC1 (centres undefined) | 0% | 6.5µM* | 6.5µM* | u | u | i
COc1ccc(-c2cc(C(C)=O)c(C)n2CCC(=O)Nc2cc(Cl)ccc2C)cc1 | -19% | 21µM* | 18µM* | x | -24% | x
Cc1cccc(C)c1NC(=O)CSc1cc(C(=O)c2nccn2C)c2ccccc2n1 | 10% | 2% | u | -1% | 7% | i
CC(C)(C)C(=O)Cn1c(=O)n(-c2ccccc2)c(=O)c2c3c(sc21)CCC3 | -4% | 15µM* | 18µM* | -2% | -12% | u
COc1ccc(CCC(=O)N/N=C/c2ccc3c(c2)OCO3)cc1 | 16% | 4% | -6% | -6% | u | i
O=C(O)c1ccccc1C(=O)N1CCN(S(=O)(=O)c2cccc(C(F)(F)F)c2)CC1 | 14% | 13% | -4% | 5% | 13% | i
COc1cc(/C=C/C(=O)OCC(=O)Nc2cc(S(=O)(=O)N3CCCC3)ccc2Cl)cc(OC)c1OC | 3% | u | u | 8% | -9% | i
Cc1cc(C)c2c(c1)OC(=O)CC2c1ccccc1C (centres undefined) | -12% | u | u | 5% | -18% | i
CC(=O)NC(c1ccco1)c1cc(Cl)c2ccc(Cl)nc2c1O (centres undefined) | -35% | x | x | -12% | u | i
COc1ccc(-c2[nH]c(-c3ccc4c(c3)OCO4)nc2-c2ccccc2)cc1 | -26% | u | u | u | u | x
O=C(CCCCCN1C(=O)c2ccccc2C1=O)Nc1ccc(F)cc1 | -20% | -24% | -19% | -1% | -1% | i
C(=N\NC1=Nc2cccc3cccc1c23)/c1ccccn1 | 1% | 8.2µM* | 9.2µM* | x | 2µM* | u
SMILES | HepG2 tox | DT40 TDP1 CPT | TDP1 cell noCPT | ATXN2 expr inh | TGFb SMAD3 inh | ATXN viability
O=C(c1cccs1)N1CCC(c2nc(-c3ccc(S(=O)(=O)N4CCOCC4)cc3)no2)CC1 | -9% | u | 18µM* | -12% | -1% | i
O=C1CC(N2CCN(Cc3ccccc3)CC2)C(=O)N1c1ccccc1 (centres undefined) | 1% | 2% | -2% | 21% | -1% | i
CCOc1ccc(C2/C(=C(/O)c3ccc(S(=O)(=O)N4CCCCC4)cc3)C(=O)C(=O)N2CCCOC)cc1OC (centres undefined) | 27% | -6% | 0% | -12% | 2% | i
COc1ccc(NC(=O)Cn2ncc3c(C)n(Cc4cccc(Cl)c4)c(C)c3c2=O)cc1 | -1% | -17% | -28% | x | u | x
O=C(N/N=C/c1ccc[nH]1)c1cccnc1 | -29% | 15µM* | 6.5µM* | -7% | 9% | i
CCC1CN(C(=O)N2CCC(C(=O)N3CCN(c4ccc(F)cc4)CC3)CC2)c2ccccc2O1 (centres undefined) | -4% | 13µM* | 21µM* | x | -24% | x
O=C(Nc1ccncc1)c1ccc(Br)cc1 | 2% | u | 5.2µM* | x | 6% | i
CCOC(=O)N1CCC(NC(=O)c2ccc3c(c2)N(Cc2cc(C)ccc2C)C(=O)c2ccccc2S3(=O)=O)CC1 | -17% | u | 12µM* | x | x | x
CC(=O)Nc1cccc(-n2c(=O)n(C3CC3)c(=O)c3c(Nc4ccc(I)cc4F)n(C)c(=O)c(C)c32)c1 | x | x | x | -6% | x | x
CCCN(c1c(C)n(C)n(-c2ccccc2)c1=O)S(=O)(=O)c1ccc(C)cc1 | -26% | -3% | u | -11% | -14% | i
COc1cc2[nH]c(C(=O)Nc3ccc4c(c3)OCCO4)cc2c(OC)c1OC | -21% | 16µM* | u | 1% | -4% | u
COc1cccc(N2CCN(CC(=O)Nc3ccc(S(=O)(=O)N4CCCCCC4)cc3)CC2)c1 | 1% | u | 13µM* | -6% | 2% | u
C(=N\N=C\c1ccccn1)/c1ccccn1 | -17% | 17% | -5% | -7% | -15% | i
CCOCCCNC(=O)c1cc(=O)n(Cc2cccc(C)c2)c2ccccc12 | 3% | u | 21µM* | -25% | 1% | i
Cc1cccc(N2CCN(C(=O)C(Cc3ccccc3)NC(N)=O)CC2)c1C (centres undefined) | -8% | -29% | -19% | -5% | u | i
Cc1cccc(N2CCN(C(=O)N3CCCCC3)CC2)c1C | 3% | 26% | -22% | 4% | -27% | i
Cc1cc(N2CCN(CC(O)C(F)(F)F)CC2)c2ccccc2n1 (centres undefined) | 0% | u | -9% | -18% | 0% | i
